Active and inactive are the calls of the source.
Assays:
[1] = E. coli DRC41 culture turbidity changes, primary screen, E. coli filamentation inducer project, strain DRC41, OD650, 48 h (AID 1152);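 further: E. coli MC1000 strain DRC41 lacking acrAB efflux pump and sulA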; settings: E. coli DRC41 (acrAB sulA), higher = more signal, called active from +8 up or from −8 down
[2] = small-molecule binders of probe aLefty1, primary screen, biochemical, small-molecule microarray, 635/667 nm fluorescence (AID 1153); settings: higher = more signal;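 further: score merges spot fluorescence with signal-to-noise ratio from the scanned slide images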
[3] = PSAC antagonists in infected red cells, primary screen, cell-based, P. falciparum Indochina, OD700, 1 h (AID 1154); settings: P. falciparum Indochina infected RBC osmotic lysis, higher = more signal, called active from +8 up or from −8 down
[4] = PSAC antagonists in infected red cells, primary screen, cell-based, P. falciparum Indochina, OD700, 2 h (AID 1155);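 further: lysis reports solute entry through the parasite surface anion channel PSAC; channel blockers reduce lysis of infected cells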; settings: P. falciparum Indochina infected erythrocytes, osmotic lysis OD700; higher = more signal, called active from +8 up or from −8 down
[5] = osmotic lysis modulators in infected erythrocytes, primary screen, PSAC antagonist project, cell-based, P. falciparum Indochina, OD700, 3 h (AID 1156); settings: higher = more signal, called active from +8 up or from −8 down
[6] = PSAC antagonists in infected red cells, primary screen, cell-based, P. falciparum Indochina, OD700, 18 h (AID 1157); settings: P. falciparum Indochina infected erythrocytes, osmotic lysis OD700, 18 h; higher = more signal, called active from +8 up or from −8 down
[7] = modulators of S6 phosphorylation in cells, primary screen, cell-based, A549, cytoblot, luminescence, serum-stimulated (AID 1158); settings: A549 phospho-S6 cytoblot, 5 h, higher = more signal;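 further: serum-stimulated A549 lung adenocarcinoma cells; signal is phosphorylated S6 detected by cytoblot immunostaining with HRP secondary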
[8] = target: NADPH oxidase 2 (Homo sapiens) (UniProt P04839); test: NOX2-dependent H2O2 signal modulators, primary screen, NOX inhibitor project, cell-based, HEK293-NOX2, PMA-stimulated, Amplex Red fluorescence (AID 1159); settings: 45 min, higher = more signal, called active from +8 up or from −8 down; further: test concentration not given here
[9] = target: NADPH oxidase 4 (Homo sapiens) (UniProt Q9NPH5); test: NOX4-dependent H2O2 signal modulators, primary screen, NOX inhibitor project, cell-based, HEK293-NOX4, tetracycline-induced, Amplex Red fluorescence (AID 1160); settings: 45 min, higher = more signal, called active from +8 up or from −8 down
[10] = target: NADPH oxidase 5 (Homo sapiens) (UniProt Q96PH1); test: NOX5-dependent H2O2 signal modulators, primary screen, NOX inhibitor project, cell-based, HEK293-NOX5, Amplex Red fluorescence (AID 1161); settings: HEK293-NOX5, ionomycin, 45 min, higher = more signal
[11] = A549 cell viability effects, profiling panel, calcein-AM fluorescence, 48 h, basal (AID 1162); settings: higher = more signal; further: test concentration not given here
[12] = adipocyte viability effects, profiling panel, cell-based, 3T3-L1 adipocytes, calcein-AM fluorescence, 48 h, basal (AID 1163); settings: 3T3-L1 adipocytes viability, higher = more signal; further: test concentration not given here
[13] = HepG2 cell viability effects, profiling panel, calcein-AM fluorescence, 48 h, basal (AID 1164); settings: higher = more signal; further: test concentration not given here
[14] = MM1S cell viability effects, profiling panel, calcein-AM fluorescence, 48 h, basal (AID 1165); settings: higher = more signal;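 further: viability of MM1S multiple myeloma cells under basal unstimulated conditions; test concentration not given here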
[15] = basal RPMI8226 viability, no added stimulus, profiling panel, cell-based, calcein-AM fluorescence, 48 h, PK04 Diversity Set (AID 1166); settings: RPMI8226 myeloma viability, higher = more signal;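 further: cells grown under basal conditions without added stimulus; test concentration not given here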
[16] = basal HepG2 mitochondrial membrane potential changes, profiling panel, cell-based, JC-1 fluorescence, 24 h, 100 nL compound (AID 1167); settings: higher = more signal; further: test concentration not given here
[17] = basal 3T3-L1 adipocyte mitochondrial potential changes, profiling panel, cell-based, JC-1 fluorescence, 3T3-L1 adipocytes, 24 h, 100 nL compound (AID 1168); settings: JC-1 mitochondrial fluorescence, higher = more signal, called active from +8 up or from −8 down; further: test concentration not given here
[18] = basal RPMI8226 mitochondrial membrane potential changes, profiling panel, cell-based, JC-1 fluorescence, 24 h, 100 nL compound (AID 1169); settings: RPMI8226 myeloma, JC-1 mitochondrial potential fluorescence, higher = more signal; further: test concentration not given here
[19] = basal MM1S mitochondrial membrane potential changes, profiling panel, cell-based, JC-1 fluorescence, 24 h, 100 nL compound (AID 1170); settings: higher = more signal; further: test concentration not given here
[20] = A549 lung cancer cell viability effects, profiling panel, resazurin fluorescence, 24 h, PK04 Diversity Set (AID 1171); settings: higher = more signal, called active from +8 up or from −8 down; further: test concentration not given here

Chain of NADPH oxidase 5 (Homo sapiens) (Q96PH1 whole entry, looked up): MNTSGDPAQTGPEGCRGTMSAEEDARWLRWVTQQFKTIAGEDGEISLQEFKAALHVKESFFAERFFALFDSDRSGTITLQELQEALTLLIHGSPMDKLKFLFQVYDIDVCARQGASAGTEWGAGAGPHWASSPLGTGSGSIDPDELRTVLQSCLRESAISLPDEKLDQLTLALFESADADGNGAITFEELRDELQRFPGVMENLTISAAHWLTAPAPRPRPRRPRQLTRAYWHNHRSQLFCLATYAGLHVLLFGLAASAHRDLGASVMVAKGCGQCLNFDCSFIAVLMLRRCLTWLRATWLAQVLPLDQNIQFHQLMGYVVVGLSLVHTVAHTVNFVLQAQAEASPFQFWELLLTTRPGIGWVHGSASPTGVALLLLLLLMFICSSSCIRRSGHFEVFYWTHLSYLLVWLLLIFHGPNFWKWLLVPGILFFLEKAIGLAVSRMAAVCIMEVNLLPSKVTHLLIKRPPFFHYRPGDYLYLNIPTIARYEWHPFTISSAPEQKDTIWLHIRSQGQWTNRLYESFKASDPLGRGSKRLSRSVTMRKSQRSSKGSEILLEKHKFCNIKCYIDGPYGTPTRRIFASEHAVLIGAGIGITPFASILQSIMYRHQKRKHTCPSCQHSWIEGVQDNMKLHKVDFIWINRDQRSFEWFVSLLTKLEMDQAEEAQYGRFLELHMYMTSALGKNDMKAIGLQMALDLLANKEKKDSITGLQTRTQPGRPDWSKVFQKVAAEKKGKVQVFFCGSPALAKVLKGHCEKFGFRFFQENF
Chain of NADPH oxidase 2 (Homo sapiens) (P04839 whole entry, looked up): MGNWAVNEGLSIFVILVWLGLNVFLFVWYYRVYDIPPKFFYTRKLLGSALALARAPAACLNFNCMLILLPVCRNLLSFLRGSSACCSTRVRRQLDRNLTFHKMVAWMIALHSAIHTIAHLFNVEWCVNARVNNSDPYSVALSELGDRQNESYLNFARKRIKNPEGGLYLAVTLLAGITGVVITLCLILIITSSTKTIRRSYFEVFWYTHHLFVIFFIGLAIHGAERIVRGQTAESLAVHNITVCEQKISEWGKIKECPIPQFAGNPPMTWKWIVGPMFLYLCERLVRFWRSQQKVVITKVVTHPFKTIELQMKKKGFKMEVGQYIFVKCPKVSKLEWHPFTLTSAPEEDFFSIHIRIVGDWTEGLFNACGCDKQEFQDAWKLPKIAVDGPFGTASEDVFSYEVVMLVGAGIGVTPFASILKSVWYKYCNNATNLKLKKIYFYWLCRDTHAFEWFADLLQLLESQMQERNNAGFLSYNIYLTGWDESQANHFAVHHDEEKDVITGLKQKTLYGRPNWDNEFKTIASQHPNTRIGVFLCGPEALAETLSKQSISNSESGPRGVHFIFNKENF
Chain of NADPH oxidase 4 (Homo sapiens) (Q9NPH5 whole entry, looked up): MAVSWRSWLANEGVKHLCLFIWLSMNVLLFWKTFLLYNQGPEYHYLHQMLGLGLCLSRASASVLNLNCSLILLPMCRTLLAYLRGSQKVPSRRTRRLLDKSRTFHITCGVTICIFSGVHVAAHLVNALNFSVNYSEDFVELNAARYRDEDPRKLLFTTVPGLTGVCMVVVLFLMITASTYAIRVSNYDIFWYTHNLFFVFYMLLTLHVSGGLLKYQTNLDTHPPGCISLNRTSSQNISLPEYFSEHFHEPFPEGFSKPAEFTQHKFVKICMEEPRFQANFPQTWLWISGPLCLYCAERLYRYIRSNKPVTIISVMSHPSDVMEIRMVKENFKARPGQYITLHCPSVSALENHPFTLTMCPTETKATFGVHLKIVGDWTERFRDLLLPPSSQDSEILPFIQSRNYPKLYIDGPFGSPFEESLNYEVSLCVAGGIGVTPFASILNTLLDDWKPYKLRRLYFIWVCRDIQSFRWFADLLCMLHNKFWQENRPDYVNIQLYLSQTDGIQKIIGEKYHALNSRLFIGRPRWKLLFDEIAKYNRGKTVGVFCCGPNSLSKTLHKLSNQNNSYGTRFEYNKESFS

O=C1NC(=O)C2C1C=CC(C(O)c1ccc(Br)cc1)N2Nc1ccccn1 (stereo not given)
z-score [1]: -0.325 (inactive)
composite z-score [2]: 0.5
z-score [3]: -0.0691 (inactive)
z-score [4]: -1.06 (inactive)
z-score [5]: 0.215 (inactive)
z-score [6]: -1.94 (inactive)
z-score [7]: 0.599
z-score [8]: -1.54 (inactive)
z-score [9]: -2.6 (inactive)
z-score [10]: -1.93
z-score [11]: 0.636
z-score [12]: 0.805
z-score [13]: 0.909
z-score [14]: -0.0483
z-score [15]: -0.767
z-score [16]: -0.169
z-score [17]: 0.195 (inactive)
z-score [18]: 0.698
z-score [19]: -0.273
z-score [20]: -1.58 (inactive)

CC(C)C(O)C1C=CC2C(=O)N(C)C(=O)C2N1Nc1ccccc1 (stereo not given)
z-score [1]: -0.532 (inactive)
composite z-score [2]: 0.124
z-score [3]: -0.162 (inactive)
z-score [4]: 1.18 (inactive)
z-score [5]: 0.448 (inactive)
z-score [6]: 0.778 (inactive)
z-score [7]: -0.679
z-score [8]: -1.43 (inactive)
z-score [9]: -3.72 (inactive)
z-score [10]: -2.93
z-score [11]: 0.678
z-score [12]: -0.955
z-score [13]: 0.0515
z-score [14]: -1.53
z-score [15]: -0.283
z-score [16]: -0.993
z-score [17]: -1.15 (inactive)
z-score [18]: -0.0596
z-score [19]: -0.254
z-score [20]: 0.204 (inactive)

COc1ccc([Si](C)(C)[C@H]2[C@H](CCn3cc([C@H](O)c4ccccc4)nn3)O[C@@]3(C(=O)N(Cc4ccc(N5CCOC5=O)cc4)c4ccccc43)[C@@H]2C)cc1
z-score [1]: -0.0796 (inactive)
composite z-score [2]: -0.147
z-score [3]: 31.9 (active)
z-score [4]: 31.7 (active)
z-score [5]: 1.99 (inactive)
z-score [6]: 3.2 (inactive)
z-score [7]: -0.532
z-score [8]: 0.308 (inactive)
z-score [9]: 2.85 (inactive)
z-score [10]: 2.08
z-score [11]: 1.33
z-score [12]: 0.805
z-score [13]: 1.15
z-score [14]: -1.45
z-score [15]: 0.142
z-score [16]: 0.858
z-score [17]: 0.174 (inactive)
z-score [18]: 0.157
z-score [19]: 0.113
z-score [20]: -0.265 (inactive)

CCCCN1CC=CC23O[C@@H]4/C=C\CCC(C)OC(=O)C4[C@H]2C(=O)N(CCCCCCO)[C@@H]3C1=O (stereo not given in full)
z-score [1]: 0.622 (inactive)
composite z-score [2]: -0.145
z-score [3]: 0.548 (inactive)
z-score [4]: 0.31 (inactive)
z-score [5]: 0.573 (inactive)
z-score [6]: 0.454 (inactive)
z-score [7]: 1.81
z-score [8]: 1.2 (inactive)
z-score [9]: 0.112 (inactive)
z-score [10]: 2.3
z-score [11]: -0.0164
z-score [12]: 0.736
z-score [13]: 1.11
z-score [14]: 1.79
z-score [15]: -0.273
z-score [16]: 0.375
z-score [17]: 0.145 (inactive)
z-score [18]: 0.336
z-score [19]: -0.563
z-score [20]: 0.254 (inactive)

COc1cc(CO)cc(I)c1O[C@H]1C=C(C(=O)NCCO)C[C@@H](NCc2ccccc2F)[C@@H]1O
z-score [1]: 1.96 (inactive)
composite z-score [2]: -0.117
z-score [3]: 22.2 (active)
z-score [4]: 4.37 (inactive)
z-score [5]: 3.59 (inactive)
z-score [6]: 1.09 (inactive)
z-score [7]: 0.51
z-score [8]: 0.0575 (inactive)
z-score [9]: -0.344 (inactive)
z-score [10]: -1.69
z-score [11]: 0.687
z-score [12]: -0.512
z-score [13]: 0.496
z-score [14]: 0.0067
z-score [15]: 0.12
z-score [16]: -0.0312
z-score [17]: -0.561 (inactive)
z-score [18]: 0.231
z-score [19]: -1.59
z-score [20]: 0.106 (inactive)

COc1c(C)cc(-c2cc3c(c(-c4ccccc4)n2)[Si](C(C)C)(C(C)C)OC3)cc1C
z-score [1]: 0.118 (inactive)
composite z-score [2]: -0.0287
z-score [3]: 1.54 (inactive)
z-score [4]: 0.494 (inactive)
z-score [5]: 0.392 (inactive)
z-score [6]: 0.506 (inactive)
z-score [7]: 0.768
z-score [8]: 0.956 (inactive)
z-score [9]: 0.103 (inactive)
z-score [10]: 0.829
z-score [11]: 0.33
z-score [12]: -0.182
z-score [13]: -0.43
z-score [14]: -1.51
z-score [15]: -0.515
z-score [16]: -0.759
z-score [17]: -0.00733 (inactive)
z-score [18]: 0.00523
z-score [19]: 0.486
z-score [20]: 0.51 (inactive)

CC(C)CCC[C@@H](C)[C@H]1CC[C@@]2(C)C3=C(CC[C@]12C)[C@@]1(C)CC[C@H](OC(=O)c2ccc(Br)cc2)C(C)(C)C1CC3 (stereo not given in full)
z-score [1]: 3.37 (inactive)
composite z-score [2]: -0.0559
z-score [3]: -0.571 (inactive)
z-score [4]: -0.957 (inactive)
z-score [5]: -0.149 (inactive)
z-score [6]: -2.39 (inactive)
z-score [7]: 1.62
z-score [8]: -1.07 (inactive)
z-score [9]: 0.175 (inactive)
z-score [10]: 0.929
z-score [11]: 0.986
z-score [12]: 0.889
z-score [13]: 2.04
z-score [14]: 0.109
z-score [15]: -0.269
z-score [16]: 1.14
z-score [17]: 0.599 (inactive)
z-score [18]: 0.717
z-score [19]: -0.902
z-score [20]: -0.255 (inactive)

C=CC[C@@]1(C(=O)N2CCCCC2)N=C(c2ccc(OCCCO)cc2)O[C@@H]1c1ccccc1
z-score [1]: 0.659 (inactive)
composite z-score [2]: 0.683
z-score [3]: 26.1 (active)
z-score [4]: 11.4 (active)
z-score [5]: 2.02 (inactive)
z-score [6]: 1.97 (inactive)
z-score [7]: -0.499
z-score [8]: -0.432 (inactive)
z-score [9]: 0.174 (inactive)
z-score [10]: -1.66
z-score [11]: -0.721
z-score [12]: 0.533
z-score [13]: 0.292
z-score [14]: -1.3
z-score [15]: -1.13
z-score [16]: -0.381
z-score [17]: -0.282 (inactive)
z-score [18]: -1.09
z-score [19]: 0.0448
z-score [20]: 2.5 (inactive)
